# Several values for one entry are separate records, joined by “and”; a condition that tells them apart may be missing. Equal values may be shown once. Records with an inconclusive call do not appear. For some assays here: Entries with a potency or affinity are not part of this list. Activity calls are given as the source filed them. Cut-off read from the data, not from the text of the source, unless noted: active = parasite load remaining mostly below about 12% (no sharp cut-off); inactive = mostly above about 10%.
# Experiments:
# [1] = blockers of polyQ-driven CASP3 activation – cell-based (AID 1583); settings: polyglutamine-induced caspase-3 activation, cell assay; stronger effect = higher value;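 tested at 10 µM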
# [2] = yeast 75Q aggregation reduction – 75Q-TubU reporter (AID 1593); settings: Yeast 75Q polyglutamine aggregation reporter
# [3] = restoration of touch response, mutant HTT neurons – whole organism, C. elegans mechanosensory neurons, N-terminal huntingtin (AID 1599); settings: C. elegans polyQ-huntingtin mechanosensory neurons, stronger effect = higher value
# [4] = blockers of cytochrome c efflux from mitochondria – biochemical, purified mitochondria (AID 1603); settings: stronger effect = lower value;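 note: mouse liver mitochondria challenged with calcium chloride; signal normalized to the plate average as 100%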
# [5] = polyglutamine aggregate formation blockers (AID 1604); settings: polyglutamine-induced protein aggregation inhibition assay; stronger effect = higher value; tested at 2.5 µM
# [6] = glutamate transport activators, MN-1 cells, MN-1 cell line (AID 1612); settings: MN-1 motor neuron cells, stronger effect = higher value;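 note: tested at 1 µM final; 0% = mean of DMSO vehicle wells on each plate; positive means more glutamate uptake than control and negative means less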
# [7] = GFP-Q80 aggregate reduction, neuronal-like cells, cell-based, NGF-treated PC12, GFPQ80 (AID 1614); settings: PC12 NGF-treated GFP-polyQ80 inclusion reduction;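 note: lower means fewer inclusions and 0 means no inclusions at all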
# [8] = 75Q-TubH aggregate inhibition, S. cerevisiae, yeast (AID 1616); settings: S. cerevisiae 75Q-TubH polyglutamine aggregation suppression; stronger effect = higher value
# [9] = P. berghei load reduction in hepatocytes – cell-based, HepG2, luciferase luminescence, HepG2 viability, primary screen (AID 624349);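 note: 100% = mean of DMSO negative control wells on the same plate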; settings: P. berghei liver stage in HepG2, luciferase luminescence, concentration not given here; parasite load remaining: stronger effect = lower value; viability: measured here: HepG2 viability without parasites
# [10] = target: 6-phosphogluconate dehydrogenase, decarboxylating (Homo sapiens) (UniProt P52209); experiment: inhibition of human phosphogluconate dehydrogenase – biochemical, recombinant enzyme, NADPH absorbance, primary screen (AID 1159550;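 active = at least 20% inhibition of 6-phosphogluconate dehydrogenase activity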); settings: recombinant 6PGD, NADPH absorbance 341 nm; at 10 µM; stronger effect = higher value
# Sequence of 6-phosphogluconate dehydrogenase, decarboxylating (Homo sapiens) (P52209 whole entry, looked up): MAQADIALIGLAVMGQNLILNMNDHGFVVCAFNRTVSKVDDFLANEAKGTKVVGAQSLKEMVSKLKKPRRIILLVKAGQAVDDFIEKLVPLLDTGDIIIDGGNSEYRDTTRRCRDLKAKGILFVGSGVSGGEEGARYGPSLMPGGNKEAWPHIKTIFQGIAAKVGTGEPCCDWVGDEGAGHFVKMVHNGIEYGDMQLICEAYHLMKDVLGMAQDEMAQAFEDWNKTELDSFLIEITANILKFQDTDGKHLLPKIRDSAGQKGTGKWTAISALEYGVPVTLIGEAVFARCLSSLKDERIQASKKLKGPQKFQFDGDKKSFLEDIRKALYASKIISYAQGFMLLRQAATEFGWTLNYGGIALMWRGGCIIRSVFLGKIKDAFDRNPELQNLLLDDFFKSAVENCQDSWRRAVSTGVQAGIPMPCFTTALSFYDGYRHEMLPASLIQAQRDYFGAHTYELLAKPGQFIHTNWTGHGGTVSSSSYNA
# [11] = EMT-state selective cytotoxicity in co-culture – imaging, PC-3E GFP, TEM4-18 mCherry, primary screen (AID 1345086;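 active = compounds killing one labelled cell type while sparing the other, by normalised counts and ratio limits, not self-fluorescent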;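 for all read-outs here: cells exposed to compound for 72 h before imaging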;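 for red/green cell ratio (normalised): normalised mesenchymal count divided by normalised epithelial count so high means epithelial killing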); settings: PC-3E GFP / TEM4-18 mCherry co-culture, imaging cell counts, at 1 µM; for red/green cell ratio (normalised): actives lie on both sides, counts scaled to control wells, 1 = unselective
# [12] = target: NAD(+) hydrolase SARM1 (Homo sapiens) (UniProt Q6SZW1); experiment: blocking NAD cleavage by SARM1 SAM-TIR – cell lysate, NAD-Glo luminescence (AID 1508614;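 active = compound whose remaining NAD level is above about 45 nM, limit read from the data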;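 note: higher remaining NAD means stronger inhibition of SARM1 NADase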); settings: SAM-TIR HEK293T lysate NADase, at 1 µM, stronger effect = higher value
# Sequence of NAD(+) hydrolase SARM1 (Homo sapiens) (Q6SZW1 whole entry, looked up, the tested form may be a part): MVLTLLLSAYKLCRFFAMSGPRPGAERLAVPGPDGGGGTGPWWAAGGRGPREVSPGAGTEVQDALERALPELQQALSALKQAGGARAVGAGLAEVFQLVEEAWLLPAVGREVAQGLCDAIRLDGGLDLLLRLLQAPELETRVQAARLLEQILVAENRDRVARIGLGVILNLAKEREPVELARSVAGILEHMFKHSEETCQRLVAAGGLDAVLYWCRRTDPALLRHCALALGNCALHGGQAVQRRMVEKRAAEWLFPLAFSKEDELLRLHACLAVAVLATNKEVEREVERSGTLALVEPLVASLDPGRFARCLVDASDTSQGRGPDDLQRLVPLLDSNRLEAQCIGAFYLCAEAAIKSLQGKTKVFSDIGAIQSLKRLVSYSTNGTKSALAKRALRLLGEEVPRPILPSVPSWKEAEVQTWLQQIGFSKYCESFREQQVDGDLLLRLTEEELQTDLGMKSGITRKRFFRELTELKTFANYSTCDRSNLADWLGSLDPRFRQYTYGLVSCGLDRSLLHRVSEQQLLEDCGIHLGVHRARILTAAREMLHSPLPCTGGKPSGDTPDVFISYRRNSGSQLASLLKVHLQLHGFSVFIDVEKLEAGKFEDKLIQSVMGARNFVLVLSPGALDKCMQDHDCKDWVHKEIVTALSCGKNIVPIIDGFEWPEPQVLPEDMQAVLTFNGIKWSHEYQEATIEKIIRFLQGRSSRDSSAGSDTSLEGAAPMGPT
# [13] = target: Mitogen-activated protein kinase 7 (Homo sapiens) (UniProt Q13164); experiment: Gal4-ERK5 driven luciferase induction – cell-based, HTS, primary screen (AID 1508626;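 active = luciferase signal above three times the same-plate solvent-only control wells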;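 note: luciferase driven by Gal4-ERK5 fusion binding five Gal4 sites before minimal TATA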); settings: HeLa Gal4-ERK5 transactivation, 18 h, at 5 µM, stronger effect = higher value
# Sequence of Mitogen-activated protein kinase 7 (Homo sapiens) (Q13164 whole entry, looked up, the tested form may be a part): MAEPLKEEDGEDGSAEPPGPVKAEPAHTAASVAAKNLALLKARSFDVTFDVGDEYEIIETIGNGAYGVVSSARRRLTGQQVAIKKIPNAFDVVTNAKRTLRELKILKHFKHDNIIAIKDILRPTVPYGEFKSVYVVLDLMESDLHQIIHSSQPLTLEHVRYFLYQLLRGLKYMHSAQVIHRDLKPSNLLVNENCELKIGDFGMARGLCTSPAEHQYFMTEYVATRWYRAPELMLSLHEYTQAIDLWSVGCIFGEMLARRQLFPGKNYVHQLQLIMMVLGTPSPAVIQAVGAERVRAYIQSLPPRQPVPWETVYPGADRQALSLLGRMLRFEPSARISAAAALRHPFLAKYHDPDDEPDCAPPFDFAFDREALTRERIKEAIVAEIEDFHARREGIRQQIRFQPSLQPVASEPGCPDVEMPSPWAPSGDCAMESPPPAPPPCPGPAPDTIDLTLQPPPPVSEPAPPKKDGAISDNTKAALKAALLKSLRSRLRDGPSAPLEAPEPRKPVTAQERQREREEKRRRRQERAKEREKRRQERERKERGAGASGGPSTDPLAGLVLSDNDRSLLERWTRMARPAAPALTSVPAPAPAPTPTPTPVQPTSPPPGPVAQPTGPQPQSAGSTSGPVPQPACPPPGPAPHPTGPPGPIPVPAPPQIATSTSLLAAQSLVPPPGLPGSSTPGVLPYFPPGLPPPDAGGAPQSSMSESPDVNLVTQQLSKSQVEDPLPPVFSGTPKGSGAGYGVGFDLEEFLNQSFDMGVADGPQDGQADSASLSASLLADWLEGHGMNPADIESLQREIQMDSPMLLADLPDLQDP
# [14] = viability loss with induced miR-34 in A549 – imaging, A549 dox-inducible miR-34, nuclei and caspase counts, primary screen (AID 1347080;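 active = compounds whose cell count with miR-34 switched on is under 0.7 times the count with it off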); settings: A549 miR-34 inducible, Hoechst nuclei count, 48 h
# [15] = target: ATP-dependent translocase ABCB1 (Homo sapiens) (UniProt P08183); experiment: P-glycoprotein substrate transport blockade – cell-based (AID 377; in the data active = fluorescence slope change above about 50%); settings: MDR1-expressing cells, fluorescent substrate accumulation slope; stronger effect = higher value; concentration not given here
# Sequence of ATP-dependent translocase ABCB1 (Homo sapiens) (P08183 whole entry, looked up): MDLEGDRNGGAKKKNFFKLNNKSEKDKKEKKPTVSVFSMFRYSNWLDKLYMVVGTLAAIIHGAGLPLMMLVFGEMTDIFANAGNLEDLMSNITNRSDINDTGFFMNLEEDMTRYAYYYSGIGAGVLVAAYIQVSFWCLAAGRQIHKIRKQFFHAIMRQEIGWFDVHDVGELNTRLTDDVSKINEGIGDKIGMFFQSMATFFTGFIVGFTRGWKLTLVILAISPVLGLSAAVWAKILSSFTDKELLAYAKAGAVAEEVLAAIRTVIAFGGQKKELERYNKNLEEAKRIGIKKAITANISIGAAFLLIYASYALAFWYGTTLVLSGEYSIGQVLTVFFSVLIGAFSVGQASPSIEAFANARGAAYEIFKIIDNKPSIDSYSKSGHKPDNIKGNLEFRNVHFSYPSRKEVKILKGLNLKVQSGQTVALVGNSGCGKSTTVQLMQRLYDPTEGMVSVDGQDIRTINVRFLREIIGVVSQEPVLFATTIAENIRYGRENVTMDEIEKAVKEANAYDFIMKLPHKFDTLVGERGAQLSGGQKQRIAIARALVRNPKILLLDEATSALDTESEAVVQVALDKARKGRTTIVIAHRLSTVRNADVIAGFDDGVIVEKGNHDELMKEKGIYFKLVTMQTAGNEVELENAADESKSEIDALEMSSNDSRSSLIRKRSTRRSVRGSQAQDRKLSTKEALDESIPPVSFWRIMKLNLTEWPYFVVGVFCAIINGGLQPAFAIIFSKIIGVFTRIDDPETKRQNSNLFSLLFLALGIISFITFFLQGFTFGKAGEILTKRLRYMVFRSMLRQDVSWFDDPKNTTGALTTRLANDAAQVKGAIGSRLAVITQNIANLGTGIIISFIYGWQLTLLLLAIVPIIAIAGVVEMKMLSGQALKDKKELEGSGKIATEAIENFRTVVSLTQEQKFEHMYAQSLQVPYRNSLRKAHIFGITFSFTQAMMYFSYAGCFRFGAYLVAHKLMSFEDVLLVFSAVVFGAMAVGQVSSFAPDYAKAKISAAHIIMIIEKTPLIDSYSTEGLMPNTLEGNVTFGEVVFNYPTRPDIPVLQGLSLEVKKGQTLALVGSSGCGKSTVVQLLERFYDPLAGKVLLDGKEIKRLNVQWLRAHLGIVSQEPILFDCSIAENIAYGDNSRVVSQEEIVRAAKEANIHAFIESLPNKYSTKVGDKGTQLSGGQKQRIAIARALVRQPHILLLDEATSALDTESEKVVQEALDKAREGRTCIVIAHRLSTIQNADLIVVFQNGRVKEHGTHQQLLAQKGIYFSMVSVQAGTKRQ
# [16] = compounds altering circadian rhythm period length – cell-based, LOPAC library, luminescence reporter (AID 2774; call rule not given here;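 note: values are relative to mean of DMSO wells on each plate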); settings: circadian reporter cells, at 7 µM, actives lie on both sides
# [17] = compounds altering viability of human ES cells (AID 493140; call rule not given here;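 note: cells exposed to compounds for four days before counting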); settings: human embryonic stem cell survival screen; stronger effect = higher value
# [18] = tested on: Hepatitis C virus NS3 helicase; experiment: blockers of NS3h binding to ssDNA – biochemical, fluorescence polarization, LOPAC1280 library, primary screen (AID 687035; in the data active = inhibition above about 37%); settings: Purified HCV NS3 helicase, Cy5-dT15 ssDNA binding fluorescence polarization; stronger effect = higher value; concentration not given here
# [19] = compounds altering Cy5-DNA-NS3h complex signal – biochemical, LOPAC1280, artefact control for HCV NS3 helicase inhibitor project (AID 687037; call rule not given here); settings: Cy5-DNA-NS3h complex fluorescence interference counterscreen
# [20] = blockers of cellular phospholipid synthesis – cell-based, LOPAC library, screen 4, primary screen (AID 1347384; call rule not given here); settings: animal cells, phospholipid biosynthesis inhibition screen; at 10 µM
# [21] = MELAS cybrid and Rieske KO viability enhancers – cell-based, MELAS cybrids, Rieske KO mouse fibroblasts, CellTiter-Glo, primary screen (AID 1508586;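 active = mean z-score across replicates of 1.96 or higher in either the MELAS or the Rieske mutant cell line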;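 note: z relative to plate mean and SD of compound and empty wells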); settings: low glucose
# [22] = galactose survival enhancers in mitochondrial complex I cybrids – cell-based, galactose medium, ATP luminescence, primary screen (AID 1645843;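 active = z-score of at least 1.8 in each of two replicates, scored against plate mean and spread of sample wells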;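 note: positive z means more ATP and so rescue of galactose-driven cybrid death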); settings: complex I mutant cybrid cells, 72 h, stronger effect = higher value
# [23] = measured here: epithelial PC-3E GFP cell survival
# [24] = measured here: mesenchymal TEM4-18 mCherry cell survival
# [25] = stronger effect = lower value, cell number ratio, induced over uninduced
# [26] = measured here: relative caspase fold change +Dox/-Dox
# [27] = measured here: total cells with miR-34 induction, stronger effect = lower value
# [28] = measured here: total cells without miR-34 induction
smiles,measurement,setting,value
O=C1NS(=O)(=O)c2ccccc21,inhibition,[1],13.8%
same,score,[2],0.92
same,rescue above control,[3],-8.57
same,cytochrome c release ratio,[4],0.95
same,inhibition of aggregation,[5],78.3%
same,glutamate uptake change,[6],6.02%
same,inclusion score,[7],2
same,aggregation suppression score,[8],1.22
same,parasite load remaining,[9],95.1% (inactive) and 37.4% (inactive)
same,viability,[9],71.8% and 92.3%
same,inhibition,[10],10.4% (inactive)
same,red/green cell ratio (normalised),[11],1.14 (inactive)
same,normalised cell number,[11]; [23],1.03
same,normalised cell number,[11]; [24],1.17
same,remaining NAD,[12],10 nM (inactive)
same,luciferase signal,[13],40 AU (inactive)
Cn1nnnc1SCC1=C(C(=O)O)N2C(=O)C(NC(=O)C(OC=O)c3ccccc3)C2SC1 (stereo not drawn),inhibition,[1],20.1%
same,score,[2],1.46
same,rescue above control,[3],-9.96
same,cytochrome c release ratio,[4],1.54
same,inhibition of aggregation,[5],91.6%
same,glutamate uptake change,[6],-5.89%
same,inclusion score,[7],2
same,aggregation suppression score,[8],1.26
same,parasite load remaining,[9],85.6% (inactive) and 51.5% (inactive)
same,viability,[9],73.8% and 102%
same,inhibition,[10],0.99% (inactive)
same,red/green cell ratio (normalised),[11],0.82 (inactive)
same,normalised cell number,[11]; [23],1.29
same,normalised cell number,[11]; [24],1.06
same,fold change,[14]; [25],0.922 (inactive)
same,fold change,[14]; [26],2.94
same,cell count,[14]; [27],11600
same,cell count,[14]; [28],12600
CN(C)CCC(c1ccc(Br)cc1)c1ccccn1 (stereo not drawn),fluorescence slope change,[15],54.4% (active)
same,period change,[16],0.005 h (inactive)
same,survival,[17],1.08 (inactive)
same,inhibition,[18],0% (inactive)
same,fluorescence ratio (interference),[19],0.9 (inactive)
same,inhibition,[10],5% (inactive)
same,red/green cell ratio (normalised),[11],1.05 (inactive)
same,normalised cell number,[11]; [23],1.13
same,normalised cell number,[11]; [24],1.19
same,outcome,[20],inactive
same,z-score,"[21]; MELAS cybrid survival, CellTiter-Glo 48 h, stronger effect = higher value",-0.114 (inactive) and -0.273 (inactive) and -0.659 (inactive)
same,z-score,"[21]; Rieske KO mouse fibroblast survival, CellTiter-Glo 72 h",-0.476 and -0.248 and 0.132
same,remaining NAD,[12],10 nM (inactive)
same,luciferase signal,[13],48 AU (inactive)
same,z-score,[22],-0.18 (inactive) and -0.16 (inactive) and 0.035 (inactive)
CCOC(=O)CCC(=O)O[C@H]1[C@H](O[C@@H]2[C@@H](C)[C@H](O[C@H]3C[C@@](C)(OC)[C@@H](O)[C@H](C)O3)[C@@H](C)C(=O)O[C@H](CC)[C@@](C)(O)[C@H](O)[C@@H](C)C(=O)[C@H](C)C[C@@]2(C)O)O[C@H](C)C[C@@H]1N(C)C,inhibition,[1],26.4%
same,score,[2],1.27
same,rescue above control,[3],16.6
same,cytochrome c release ratio,[4],1.72
same,inhibition of aggregation,[5],47.5%
same,glutamate uptake change,[6],-6.79%
same,inclusion score,[7],2
same,aggregation suppression score,[8],1.2
same,parasite load remaining,[9],61.8% (inactive)
same,viability,[9],170%
same,inhibition,[10],-8.96% (inactive)
same,red/green cell ratio (normalised),[11],1.11 (inactive)
same,normalised cell number,[11]; [23],1.38
same,normalised cell number,[11]; [24],1.54
same,fold change,[14]; [25],0.87 (inactive)
same,fold change,[14]; [26],1.05
same,cell count,[14]; [27],11100
same,cell count,[14]; [28],12700
same,remaining NAD,[12],10 nM (inactive)
same,luciferase signal,[13],208 AU (inactive)
CO[C@H]1/C=C/O[C@@]2(C)Oc3c(C)c(O)c4c(O)c(c5c(nc6cc(C)ccn65)c4c3C2=O)NC(=O)/C(C)=C\C=C\[C@H](C)[C@H](O)[C@@H](C)C(O)[C@@H](C)[C@H](OC(C)=O)[C@@H]1C (stereo partly drawn),parasite load remaining,[9],51.2% (inactive)
same,viability,[9],113%
same,inhibition,[10],-0.37% (inactive)
same,red/green cell ratio (normalised),[11],1.15 (inactive)
same,normalised cell number,[11]; [23],1.21
same,normalised cell number,[11]; [24],1.39
same,fold change,[14]; [25],0.902 (inactive)
same,fold change,[14]; [26],2.53
same,cell count,[14]; [27],11500
same,cell count,[14]; [28],12700
CC1=C(/C=C/C(C)=C/C=C/C(C)=C/CO)C(C)(C)CCC1,inhibition,[1],25.6%
same,score,[2],-0.82
same,rescue above control,[3],28.1
same,cytochrome c release ratio,[4],1.19
same,inhibition of aggregation,[5],88.9%
same,glutamate uptake change,[6],-6.81%
same,aggregation suppression score,[8],0.11
same,parasite load remaining,[9],115% (inactive) and 48.9% (inactive)
same,viability,[9],69.5% and 99.6%
same,inhibition,[10],-7.77% (inactive)
same,red/green cell ratio (normalised),[11],1.32 (inactive)
same,normalised cell number,[11]; [23],0.9
same,normalised cell number,[11]; [24],1.18
same,fold change,[14]; [25],0.915 (inactive)
same,fold change,[14]; [26],2.67
same,cell count,[14]; [27],11800
same,cell count,[14]; [28],12800
same,remaining NAD,[12],10 nM (inactive)
same,luciferase signal,[13],48 AU (inactive)

# Source: PubChem BioAssay
